Compounds with a hit are over-represented: about 19% of the library has one in this group of screens.
TDP1 cell CPT = DT40-hTDP1 cell growth loss with CPT; chicken DT40 Tdp1-/-;hTDP1 cells + 20 nM CPT, ATP luminescence, 48 h; Potency, µM (titrated, usually from 46.2 µM), inactives show at the highest dose activity change, negative = growth inhibition, hits mostly inhibitors; actives 12% (n = 420,000); also: nearly all actives have a fitted effect of over 55% in size
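Chicken DT40 Tdp1-/- cells stably complemented with human TDP1 were seeded at 400 cells/well in medium containing 20 nM camptothecin, exposed to pin-transferred compounds, and grown at 37 °C for at least 48 hr. Viability was read as ATP luminescence.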
HT1080NT lethal = kills 2HG-producing HT-1080-NT fibrosarcoma cells; HT-1080-NT fibrosarcoma viability, CellTiter-Glo ATP luminescence, 48 h; Potency, µM (series often up to 46.1 µM), for the others: at the top dose activity, negative = less viability, actives largely listed as cytotoxic; actives 1.6% (n = 360,000); AID 686970;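 also: NT is the 2HG producing partner of a matched IDH1 knockdown line; 0% = DMSO-treated cells and -100% = media-only wells without cells; nearly all actives have a fitted effect of over 55% in size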
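Viability of the 2HG-overproducing fibrosarcoma line after 48 hours of compound exposure at 37 degrees C was determined by luminescence with CellTiter-Glo, and concentration-effect curves were then fitted and categorized.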
DT40 TDP1 no CPT = qHTS for Inhibitors of human tyrosyl-DNA phosphodiesterase 1 (TDP1): qHTS in cells in absence of CPT; DT40 Tdp1-/- hTDP1 cells, no CPT, ATP luminescence, 48 h; Potency, µM (series often up to 46.2 µM), for inactives: top-dose activity change, negative = growth inhibition, hits mostly inhibitors; actives 15% (n = 420,000); AID 686978, 2013; also: nearly all actives have a fitted effect of over 55% in size
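Luminescent ATP content (CellTiter-Glo) served as the growth readout. Knockout chicken DT40 cells expressing human TDP1 were exposed to compounds without camptothecin for a minimum 48 hr at 37 °C.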
KB-V1 MDR tox = KB-V1 MDR subline cytotoxicity. actives 3.4% (n = 400,000). KB-V1 MDR cells viability, CellTiter-Glo, 72 h. AID 1347076. Potency, µM (series often up to 46.1 µM), usual class: cytotoxic; also: nearly all actives have a fitted effect of over 60% in size
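Cytotoxicity toward P-gp-expressing KB-V1 cells was determined as loss of CellTiter-Glo luminescence after 72 h at 37 degrees C. Compounds were tested in quantitative HTS format across a concentration range, with curves fitted to normalized data.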
HT1080 IDH1KD tx = toxicity to HT-1080 IDH1 knockdown cells (counter line) | HT-1080 IDH1 knockdown viability, ATP luminescence, 48 h | actives 2% (n = 360,000) | Potency, µM (highest dose often 46.1 µM), for inactives: at the top dose activity, negative = toxicity, hits mostly cytotoxic;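 also: 0% = DMSO wells and -100% = cell-free medium wells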
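CellTiter-Glo luminescence after 48 h compound exposure at 37 degrees C of IDH1-knockdown HT-1080 cells in 5% FBS RPMI. %Activity scaled between DMSO wells and cell-free media wells, with curves fitted and assigned curve classes.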
KB-3-1 tox = KB-3-1 parental cell cytotoxicity; KB-3-1 viability, CellTiter-Glo ATP luminescence, 72 h; actives 1.4% (n = 400,000); Potency, µM (titrated, usually from 46.1 µM), usual class: cytotoxic; AID 1347075; also: nearly all actives have a fitted effect of over 60% in size
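Cytotoxicity in the drug-sensitive parental line KB-3-1 was scored as loss of CellTiter-Glo luminescence following 72 h incubation with compound. Values come from curve fitting of normalized concentration-response data.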
Active calls of the source: *; i = inactive; ? = inconclusive; . = no result shown; [ ] = dose if it differs, or a comment. Calls follow the shape of the dose curve; as a rule, active = well fitted curve in the direction sought with a large enough effect; inconclusive = small, poorly fitted or top-dose-only effect, or another doubt; inactive = no such curve, though single readings can be large; an effect the other way counts as inactive or inconclusive. Unless noted, % is scaled to controls: 0 for no effect and ±100 for the full control effect; potency is read from the fitted curve at half-maximal effect.

SMILES	TDP1 cell CPT	HT1080NT lethal	DT40 TDP1 no CPT	KB-V1 MDR tox	HT1080 IDH1KD tx	KB-3-1 tox
COc1ccc(OCC(=O)Nc2ccc(S(=O)(=O)N3CCCCC3)cc2)cc1	-13%	30%	-15%	i	17%	i
Cc1cc(Cl)ccc1-c1cc2nc(NCCCN(C)C)n(C)c(=O)c2s1	23µM*	18µM*	13µM*	i	18µM*	i
O=C1CC(SC(=Nc2ccccc2)Nc2ccccc2)C(=O)N1c1ccc(Cl)c(Cl)c1 (configuration not stated)	?	?	18µM*	16µM*	?	?
Cc1ccc(C)c(C(=O)CCC(=O)N2CCN(c3cccc(C(F)(F)F)c3)CC2)c1	15µM*	-1%[9.24 µM]	12µM*	i	-11%	i
CC(C)C1C(=O)Nc2ccc(S(=O)(=O)NCCc3ccc(Cl)cc3)cc21 (configuration not stated)	?	.	23µM*	i	.	i
O=c1[nH]c2ccccc2n1CCCSCCCn1c(=O)[nH]c2ccccc21	?	-23%	?	18µM*	-16%	21µM*
Oc1c(C(c2cccc(Cl)c2)N2CCOCC2)sc2nc(-c3ccco3)nn12 (configuration not stated)	-5%	.	-16%	i	.	i
Cc1cccc(N2CCN(c3cc(C)nc4nnnn34)CC2C)c1 (configuration not stated)	2%	11%	-4%	i	22%	i
CC(C)(C)S(=O)N1Cc2cc(C(=O)N3CCc4ccccc4C3)nc(-c3cccc(-c4cccnc4)c3)c2[C@@H]1CCO (some centres not stated)	?	1%	21µM*	i	2%	i
CCN(CC)S(=O)(=O)c1cc(NC(=O)C(C)N2CCN(c3ccccn3)CC2)ccc1C (configuration not stated)	18µM*	0%	15µM*	i	-2%	i
COc1ccc(S(=O)(=O)n2nc(C)c(S(=O)(=O)N3CCC(C)CC3)c2C)cc1OC	-3%	.	-3%	i	.	i
Cc1ccc(NC(=O)c2c(C(F)(F)F)nn(C)c2SCc2ccc(Cl)cc2)cc1C	26µM*	?	23µM*	8.2µM*	?	?
Cc1ccc(-c2nc(SCC(=O)NCc3ccco3)c3c(=O)n(C)c(=O)n(C)c3n2)cc1	-7%	.	-7%	?	.	i
CN1CCc2c(n(CC(O)CN3C(=O)c4ccccc4S3(=O)=O)c3ccccc23)C1=O (configuration not stated)	5%	4%	-9%	i	5%[9.24 µM]	i
COc1ccc(S(=O)(=O)NCCSc2nnnn2-c2ccccc2)cc1OC	16µM*	.	23µM*	i	.	i
C[C@@H]1COc2cccc(N3CCC[C@H]3CO)c2S(=O)(=O)N1	-1%	19%	-28%	?	17%	i
O=C1OC(c2cccs2)=N/C1=C\c1ccc(-c2cccc(Cl)c2)o1	21µM*	2%	?	i	-7%	i
COc1ccc2[nH]c3c(c2c1)CCN1C(=O)N([C@@H](C)C(=O)NC2CC2)C(=O)[C@]31C	-26%	2%	?	i	-2%	i
CCCOc1ccc(-c2nn(-c3ccccc3)cc2C2NC(=O)NC(C)=C2C(=O)OC(C)C)cc1 (configuration not stated)	?	.	?	?	.	i
O=C(CN(CCc1ccccc1)C(=O)c1csnn1)NCc1ccc(F)cc1	2%	-2%	4%	?	5%	i
COc1ccc(CC(N)c2csc(NC(=O)c3ccccc3OC)n2)cc1 (configuration not stated)	?	?	-25%	i	-29%	i
CC1(C)CCc2cc(-c3ccn(S(=O)(=O)c4ccccc4Cl)n3)ccc2O1	?	-5%	?	?	-26%	i
OCCN(Cc1cccnc1)Cc1ccccn1	?	6%	?	10µM*	-17%	i
CCOc1ccccc1CC1C(=O)Nc2ccc(Br)cc21 (configuration not stated)	?	.	?	i	.	?
COc1cccc(/C=C/c2nc(C#N)c(N(C)Cc3ccccc3)o2)c1	?	.	23µM*	i	.	i
SMILES	TDP1 cell CPT	HT1080NT lethal	DT40 TDP1 no CPT	KB-V1 MDR tox	HT1080 IDH1KD tx	KB-3-1 tox
COCCn1c(SCC(=O)Nc2sc(C)c(C)c2C#N)nnc1-c1ccc(OC)cc1	-30%	6%	-1%	9.2µM*	18%	i
Clc1cccc(CON/C=N/c2ncnc3sccc23)c1	18µM*	-23%	10µM*	?	-3%	i
Cc1oc(-c2ccccc2Cl)nc1CSc1nc2c(c(=O)[nH]1)CCC2	?	-4%	?	i	1%	?
CN(c1ccccc1)S(=O)(=O)c1cccc(NC(=O)CSc2ncn[nH]2)c1	8.2µM*	-3%	5.8µM*	i	-16%	?
CCOc1ccc(/C=N/Nc2cc(N3CCOCC3)nc(C)n2)c(O)c1	?	-3%	?	i	-3%	i
CC(C)CN(C#N)c1nc(N2CCOCC2)nc(N2CCOCC2)n1	12µM*	-23%	12µM*	i	-13%	i
CCNS(=O)(=O)c1ccc(CCC(=O)N2CCN(c3ccccc3F)CC2)cc1	-6%	5%	-10%	?	2%	i
CCc1ccc(OCC(=O)N/N=C/c2cc([N+](=O)[O-])ccc2N2CCCCCC2)cc1	?	7%	?	i	4%	i
COCCNc1oc(/C=C/c2ccccc2OC)nc1S(=O)(=O)c1ccccc1	?	-10%	?	i	-9%	i
Cc1cc(C(=O)CN2CCCC(C)C2)c(C)n1-c1ccc(F)cc1 (configuration not stated)	-22%	-6%	?	?	-1%	i
O=C(CCS(=O)(=O)c1cccc2nonc12)Nc1c(F)cccc1F	-21%	.	?	i	.	i
O=C(O)c1ccc2nc(-c3ccco3)c(-c3ccco3)nc2c1	-10%	0%	-24%	?	-21%	i
CCOC(=O)CS(=O)(=O)c1nc(-c2ccc(F)cc2)cc(C(F)(F)F)n1	0.52µM*	6.5µM*	0.82µM*	i	13µM*	3.3µM*
O=C(Nc1ccc(Br)cc1)C1CCN(S(=O)(=O)c2cccc3nsnc23)CC1	?	.	-21%	i	.	i
CCC1(CC)SCCNC1=O	-10%	13%	-15%	i	12%	i
Nc1ccc(C(=O)N/N=C/c2cn(Cc3ccccc3)c3ccccc23)cc1	-10%	-17%	-19%	29µM*	?	?

Bioassay records from PubChem.
